Hits are enriched below; roughly 4% of the tested compounds scored in any of these assays.
Measles CPE: protection of cells from measles virus; protection (pct of control), % at 4 µM; AID 841; Measles virus-infected cells, CPE protection, absorbance; 140,000 compounds, 1.5% hits; in the data active = protection mostly above about 24%, no sharp cut-off; inactive = mostly below about 26%
HSV replic up: increases HSV replication in cells. HSV replication augmentation in cells, fold increase. maximum fold increase. 220,000 compounds, 0.005% hits; in the data active = maximum fold increase above about 1.5; inconclusive = no clear call, values can overlap the other calls; tested in PC3 cells
Arbovirus anti: antivirals against arbovirus infection. 200,000 compounds, 0.37% hits. inhibition, % at 10 µM. arbovirus infection cell-based antiviral screen; in the data active = inhibition above about 30%
KCC2 mod: modulates chloride dependent transport by human KCC2. Q9H2X9. KCC2 cells, thallium flux FluoZin-2 fluorescence. B-score of Tl+ flux slope (higher = more flux/activation; lower = inhibition) at 10 µM. 190,000 compounds, 2.2% hits. AID 1456;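 active = thallium flux slope and its plate-corrected score both differing from the plate sample mean at a set confidence after two filtering rounds, in either direction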;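 also: slope of fluorescence scaled to starting intensity during 10 to 20 s after thallium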
ROMK mod: human ROMK K+ channel modulation, primary screen | P48048 | Tet-inducible ROMK, thallium flux fluorescence; actives lie on both sides | B-score at 10 µM | 130,000 compounds, 2% hits;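 active = signal ratio slope over the read window, or its plate-corrected B-score, at least 3 SD from the plate mean, either direction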;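 also: B-score of the F/F0 ratio slope over 7 to 12 s after thallium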
Target sequence (P48048 whole entry, looked up): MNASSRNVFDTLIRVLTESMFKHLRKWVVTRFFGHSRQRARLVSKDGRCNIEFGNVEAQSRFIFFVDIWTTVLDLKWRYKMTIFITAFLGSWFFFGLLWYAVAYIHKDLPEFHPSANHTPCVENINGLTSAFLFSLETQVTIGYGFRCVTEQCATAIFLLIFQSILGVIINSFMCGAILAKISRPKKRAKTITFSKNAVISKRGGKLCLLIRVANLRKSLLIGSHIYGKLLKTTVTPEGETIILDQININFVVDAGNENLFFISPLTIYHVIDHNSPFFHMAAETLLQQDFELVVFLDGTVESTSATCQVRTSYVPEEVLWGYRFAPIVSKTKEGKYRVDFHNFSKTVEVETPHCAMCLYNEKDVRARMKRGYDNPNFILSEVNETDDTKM
KCC2 sec1: KCC2 (human) modulation, secondary assay; normalised thallium flux (F/F0 slope) at 10 µM; shares compounds with KCC2 mod; AID 1713; HEK293-KCC2, thallium flux, FluoZin2 fluorescence; stronger effect = higher value; 3,700 compounds, 15% hits;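 active = thallium flux slope above the same plate's solvent-only control mean plus 3 SD; inconclusive = the two replicate wells disagree; inactive = no significant difference from solvent-only control wells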
KCC2 bumet counter: bumetanide-insensitive thallium flux in KCC2 cells with ouabain, counter-screen; shares compounds with KCC2 mod; HEK293-KCC2 + bumetanide/ouabain, thallium flux FluoZin2; stronger effect = higher value; normalized thallium flux at 10 µM; 3,700 compounds, 49% hits; AID 1714;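 active = thallium entry rate above the same plate's blocked-transporter control wells by more than 3 SD; inconclusive = the two repeat wells disagree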;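 also: raw slope of fluorescence over initial fluorescence between 10 and 20 s after thallium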
KCC2 secondary2: KCC2 (human) modulation, second secondary assay. shares compounds with KCC2 mod. HEK293-KCC2, thallium flux FluoZin2 fluorescence; actives lie on both sides; F/F0 rise rate, 10–20 s post-thallium. normalized thallium flux at 10 µM. 3,700 compounds, 23% hits;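 active = thallium flux slope more than 3 SD above or below the plate's solvent-only control mean, mostly below; inconclusive = the two repeat wells disagreed; inactive = no significant shift from solvent-only controls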;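 also: raw slope with 0.1% DMSO as baseline and bumetanide as block control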
HEK counter1: counter-screen for KCC2 modulators: effect in parental HEK293 cells; AID 1716; 3,700 compounds, 46% hits; thallium flux rate (normalised fluorescence) at 10 µM; thallium flux FluoZin2, ouabain; baseline-ratio fluorescence slope, 10–20 s after thallium; shares compounds with KCC2 mod;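 active = thallium flux rate significantly above the same plate's solvent-only control wells, beyond their mean plus 3 SD; inconclusive = the two replicate wells gave conflicting results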
KCC2 retest ouab: confirmation of human KCC2 modulators with ouabain; shares compounds with KCC2 mod; HEK293-KCC2, thallium flux FluoZin2 fluorescence; bidirectional: low = inhibitor, high = activator; raw Tl+ flux slope (below DMSO = inhibition, above = activation) at 10 µM; 3,700 compounds, 48% hits; AID 1717;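 active = thallium flux slope beyond 3 SD from same-plate DMSO control mean in most replicates, usually higher, sometimes lower; inconclusive = repeat tests gave conflicting results; inactive = no significant difference from controls in most replicates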;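 also: slope of initial-normalized fluorescence between seconds 10 and 20 after thallium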
HEK293 Tl flux2: parental HEK flux effect, counter-screen 2; shares compounds with KCC2 mod; HEK293 parental, thallium flux FluoZin-2 fluorescence slope; thallium flux slope at 10 µM; 3,700 compounds, 33% hits;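 active = thallium flux slope above the same plate's solvent-control mean plus 3 SD in both duplicate wells; inconclusive = duplicate wells that disagreed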;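 also: run without ouabain in cells lacking the KCC2 cotransporter; slope of fluorescence scaled to its starting value between 10 and 20 s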
Active calls of the source: *; i = inactive; ? = inconclusive; nt = no result given.

SMILES	Measles CPE	HSV replic up	Arbovirus anti	KCC2 mod	ROMK mod	KCC2 sec1	KCC2 bumet counter	KCC2 secondary2	HEK counter1	KCC2 retest ouab	HEK293 Tl flux2
O=C(NC(=S)Nc1ccc2ncccc2c1)c1ccccc1	nt	i	-8	0.66	0.53	nt	nt	nt	nt	nt	nt
COc1cccc(OCC(=O)NNC(=O)c2cccs2)c1	1	i	-4	0.38	0.95	nt	nt	nt	nt	nt	nt
CCCCCCCC(=O)NNC(=O)c1c(O)c2ccccc2[nH]c1=O	nt	i	nt	0.59	nt	nt	nt	nt	nt	nt	nt
C/C(N)=C(/C#N)C(=O)CSc1cc(C)c2cc(C)cc(C)c2n1	nt	i	3	4.1*	0.094	0.018	0.0057	0.031	?	0.017	0.011
COc1ccc(OC)c(NC(=O)NCCc2cccc(Cl)c2)c1	nt	i	-18	-0.85	nt	nt	nt	nt	nt	nt	nt
COc1ccccc1/C=C/C(=O)NCC(=O)n1nc(C)cc1C	nt	i	nt	0.22	nt	nt	nt	nt	nt	nt	nt
Cc1ccnc(SCc2cc(=O)c(OC(=O)c3ccc(Cl)c([N+](=O)[O-])c3)co2)n1	9	i	5	-2.6	-2.1	nt	nt	nt	nt	nt	nt
S=C(Nc1ccccn1)NC1CCCCC1	nt	i	nt	3.5*	0.13	0.0071	0.0063*	0.033	0.0085	0.021	0.011
CC(=O)c1cccc(NC(=S)NC(=O)c2ccccc2Cl)c1	5	i	7	5.4*	nt	0.008	0.026*	0.034	0.017*	0.028*	0.013*
COc1cccc(/C=c2\s/c(=C/C(=O)c3ccc(C)cc3)[nH]c2=O)c1OC	12	i	1	4.7*	nt	0.0055	?	0.035	0.011*	0.026*	?
CCC1=NN2C(=N)/C(=C\c3cccn3-c3ccc(OC)cc3)C(=O)N=C2S1	nt	i	30	1.4	0.68	nt	nt	nt	nt	nt	nt
CCCCNC(=S)N/N=C/c1sccc1C	nt	i	-1	10*	nt	0.01	0.017*	0.034	0.019*	?	?
C=CCN1C(=O)N(/C=C/C)c2cccc3cccc1c23	10	i	5	7.6*	-0.064	0.0057	0.0043	0.028	0.0057*	0.018	0.009
Cc1ccc(Nc2nc(-c3ccccc3)c(CC(=O)O)s2)cc1	nt	i	21	-1.4	0.27	nt	nt	nt	nt	nt	nt
Cc1ccc(CNC(=O)COC(=O)c2cncc(Br)c2)cc1	nt	i	9	0.023	-0.12	nt	nt	nt	nt	nt	nt
CC1(C)C2CCC(C2)C1(C)NC(=O)CNC1CCCCC1 (centres undefined)	nt	i	12	1.3	-1.7	nt	nt	nt	nt	nt	nt
C=CCNC(=O)C1CCN(c2c([N+](=O)[O-])cc(C(F)(F)F)cc2[N+](=O)[O-])CC1	5	i	-9	nt	nt	0.011	0.0065	0.029	0.0077	0.03	?
Cc1ccc(-c2nc(=S)c3c(n2CC2CCCO2)CC(C)(C)OC3)cc1 (centres undefined)	18	i	7	nt	nt	nt	nt	nt	nt	nt	nt
CCN(Cc1ccccc1)C(=O)c1cc(COc2c(F)cccc2F)on1	nt	i	nt	-4.7*	nt	0.0061	0.0045	0.031	0.0066	0.014*	?
COc1ccc(-c2nnc(-c3ccc(OCC(C)C)cc3)o2)cc1	7	i	5	-5.5*	nt	0.016	0.0051	0.029	0.0077	0.017	0.01
CN1CCN(C(=S)SCC(=O)Nc2nc(-c3ccccc3)c(-c3ccccc3)o2)CC1	8	i	-10	-0.11	nt	nt	nt	nt	nt	nt	nt
COc1ccc(C(=O)Nc2ccc(NC(=O)c3cnccn3)cn2)cc1	8	i	3	0.79	nt	nt	nt	nt	nt	nt	nt
CCOc1ccc2nc(NS(=O)(=O)Cc3ccccc3)sc2c1	6	i	-10	1.8	1.6	nt	nt	nt	nt	nt	nt
O=C(COc1ccccc1)Nc1ccc(Cl)cc1Cl	nt	i	-6	nt	nt	nt	nt	nt	nt	nt	nt
CCOC(=O)c1ccc2c(c1)[nH]c(=S)n2CC	nt	i	-12	4*	0.025	0.0057	0.019*	0.033	0.013*	?	0.016*
SMILES	Measles CPE	HSV replic up	Arbovirus anti	KCC2 mod	ROMK mod	KCC2 sec1	KCC2 bumet counter	KCC2 secondary2	HEK counter1	KCC2 retest ouab	HEK293 Tl flux2
CS/C(N)=N/C(=S)Nc1cccc(Cl)c1	nt	i	nt	7.5*	nt	0.01	0.018*	0.034	?	0.023	?
N#Cc1nc(Cc2cccc3ccccc23)oc1NCC1CCCO1 (centres undefined)	11	i	-5	nt	-2.3	0.01	0.0064	?	0.0035	0.016*	0.011
COc1ccc(CCN(C)S(=O)(=O)c2ccc(Cl)nc2)cc1OC	nt	i	1	-1.5	-0.2	nt	nt	nt	nt	nt	nt
Cc1cc2cc(CNC(=O)c3ccc(C)c([N+](=O)[O-])c3)ccc2[nH]1	6	nt	-4	-4.2*	0.42	0.0087	0.0063	0.029	0.0076	?	0.01
COCC(C)N1CC(O)=C(c2nc(-c3ccc(Cl)cc3)cs2)C1=N (centres undefined)	nt	i	3	-0.11	-0.88	nt	nt	nt	nt	nt	nt
COc1ccc(-c2cnc(SCC(=O)Nc3ccc4c(c3)OCO4)n2Cc2ccco2)cc1	15	nt	5	0.22	-1.7	nt	nt	nt	nt	nt	nt
COc1cccc([C@@H]2Oc3ccc(OC)cc3C(=O)[C@H]2OC(=O)NCc2ccc3c(c2)OCO3)c1	8	nt	7	42*	2.2	0.0061	0.058*	0.064*	0.068*	0.055*	0.051*
O=C(NC(=S)Nc1ccc(CN2CCOCC2)cc1)c1ccc(-c2ccc(Br)cc2)o1	nt	i	nt	5.3*	nt	0.0096	0.0063	0.033	0.018*	?	0.011
Cc1ccccc1NC(=O)COC(=O)c1cc(=O)c2ccccc2o1	nt	i	23	0.27	0.71	nt	nt	nt	nt	nt	nt
O=C(CSc1nnc(CNc2ccc(F)cc2)o1)c1ccccc1	nt	i	-10	-3.8*	-0.77	0.0063	0.006	0.029	0.0069	0.017	0.0093
Cc1cc(N2CCN(c3ccccc3)CC2)n2cc(-c3ccccc3)nc2n1	4	i	-6	-0.46	nt	nt	nt	nt	nt	nt	nt
COc1ccc(-c2nn(C)c(=O)c3ccccc23)cc1NS(C)(=O)=O	6	i	-6	nt	0.78	0.0078	0.0057	0.03	0.0065	0.019	0.0093
Cc1nc2ccccc2nc(C)c1=NO	-2	i	7	0.24	nt	nt	nt	nt	nt	nt	nt
Cc1ccc2cc(C(c3nnnn3C(C)(C)C)N3CCCCCC3)c(=O)[nH]c2c1 (centres undefined)	7	i	1	nt	0.46	0.0091	0.0068	0.03	0.0069	0.025	0.011
COc1ccc(NC(=S)NC(=O)/C=C/c2ccco2)cc1	nt	i	-3	4.4*	1.2	0.01	0.016*	0.037	?	?	0.012

Screening results deposited in PubChem by several laboratories.
